Pf growth 96h: inhibits malaria parasite growth, 96 h; P. falciparum luciferase reporter growth, 96 h; hit rate 6.9% among 320,000; Potency, µM (titrated, usually from 28.7 µM), usual class: inhibitors
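Two-generation exposure (96 h) targets delayed-death phenotype. Reporter parasites carrying integrated firefly luciferase, in red cells at 2% hematocrit and 0.05% parasitemia final, kept at 37 C, 5% CO2; luminescence loss indicates inhibition.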
NS1 inh: inhibitors of influenza NS1 protein function; Potency, µM (doses to about 46.1 µM); hit rate 0.4% among 270,000; calls by dose curve; also: actives are rising curves; nearly all actives have a fitted effect of over 50% in size
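OD600 was taken as the measure of yeast growth restored by compound in an NS1-expressing S. cerevisiae strain. Cells had been washed out of glucose medium and diluted 1:100 into galactose -URA medium, pH 6.0.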
HCV inh: HCV inhibition | AID 651820 | hit rate 3.4% among 340,000 | Potency, µM (top dose mostly 41.8 µM), hits mostly inhibitors | Huh7.5.1 HCVcc-Cre infection, luciferase reporter, 44 h
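Compounds are dispensed onto cells plated 4 h earlier at 1,000 per well, with HCVcc-Cre virus (about 0.5 moi) added next. Following 44 h of culture, luminescent signal is measured for 15 sec after 15 min with substrate at room temperature.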
Pf growth 48h: P. falciparum growth inhibition at 48 hours (one generation). AID 504832. Potency, µM (titrated, usually from 28.7 µM), hits mostly inhibitors. hit rate 5.9% among 310,000. P. falciparum luciferase growth in erythrocytes, 48 h
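Luminescence readout; reporter = integrated firefly luciferase in P. falciparum. RBC culture at 2% hematocrit, 0.1% parasitemia final, 37 C/5% CO2; decreased signal taken as growth inhibition.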
AMA1-RON2 inh: AMA1-RON2 (P. falciparum) interaction inhibition; AlphaScreen AMA1-biotinylated RON2 peptide binding; Potency, µM (series often up to 58.2 µM), actives largely listed as inhibitors; hit rate 0.2% among 360,000; also: nearly all actives have a fitted effect of over 45% in size
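AMA1 (3D7) with his tag at 25 nM final met compounds first, then biotinylated RON2 peptide at 25 nM; detection used donor plus acceptor beads, 10 µg/mL apiece, read by AlphaScreen after 30 min at room temperature.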
SARS PLP yeast: inhibitors of SARS-CoV papain-like protease in yeast; S. cerevisiae expressing SARS-CoV PLpro, growth rescue; Potency, µM (series often up to 32.9 µM), hits mostly activators; hit rate 0.19% among 330,000; calls by dose curve; also: nearly all actives have a fitted effect of over 55% in size
Of the large screens only hits and unclear results are named; the others gave an inactive call. This is a sample that favours compounds with a hit; in the whole collection about 12% have one here. Unless noted, calls follow the shape of the dose curve; as a rule, active = well fitted curve in the direction sought with a large enough effect; inconclusive = small, poorly fitted or top-dose-only effect, or another doubt; inactive = no such curve, though single readings can be large; an effect the other way counts as inactive or inconclusive.

COc1ccc(NC(=O)N2CCCC2C(=O)Nc2ccccc2)cc1 (configuration not stated)	none
CCOc1cc2c(cc1/C=C/c1noc(C)c1[N+](=O)[O-])OC(C)C2 (configuration not stated)	Pf growth 96h inconclusive, HCV inh inconclusive
CCOCCCNC(=S)N1CCCN(c2nc3cc(C)c(C)cc3cc2C#N)CC1	HCV inh inconclusive, Pf growth 48h inconclusive
CC(C)CN(CC(C)C)CC(O)COc1ccc([N+](=O)[O-])cc1 (configuration not stated)	Pf growth 48h 12µM
Cc1c(C(=O)N/N=C/c2cccc(O)c2)nnn1-c1nonc1N	Pf growth 96h 13µM, Pf growth 48h inconclusive
Cc1nnc(SCC(=O)NCCc2ccccc2)s1	none
COc1ccc(-c2ccc(N(C)C)cc2)cc1[C@H]1[C@@H]2C=CCC[C@@]2(C)C(=O)N1Cc1ccccc1	Pf growth 96h 9.28µM, NS1 inh inconclusive, Pf growth 48h 9.28µM, AMA1-RON2 inh inconclusive
CCC(C)/C=C(C)/C=C/C1=CC2=C(Cl)C(=O)C(C)(OC(C)=O)C(=O)C2=CO1 (configuration not stated)	Pf growth 96h 9.3µM, Pf growth 48h inconclusive, AMA1-RON2 inh inconclusive
CN1C(=O)C2(OCC(C)([N+](=O)[O-])CO2)c2ccccc21 (configuration not stated)	Pf growth 96h inconclusive
CC(C)(C)OC(=O)N1CSC[C@H]1C(=O)NC[C@H](CC(=O)O)c1ccc(Cl)cc1	none
Cc1cc(C)n(-c2ccc(Cl)c(C(=O)Nc3ccc(-c4nnc5n4CCCCC5)cc3)n2)n1	Pf growth 96h 8.3µM, HCV inh inconclusive, Pf growth 48h inconclusive
CC(=O)c1cc2c(cc1NS(=O)(=O)c1ccccc1)OCO2	none (no result: Pf growth 48h)
CCCCN(C(C)=O)c1c(CC)nc2ccc(C(=O)Nc3cccc(OCC(=O)N(C)C)c3)cn12	none (no result: Pf growth 96h, NS1 inh, HCV inh, Pf growth 48h, SARS PLP yeast)
Cc1ccccc1C(=O)/C=C1/SCC(=O)N1C	none (no result: NS1 inh)
C=CCn1c(-c2cc(-c3ccc(C)cc3)nc3ccccc23)n[nH]c1=S	Pf growth 96h inconclusive, Pf growth 48h 16.5µM (no result: NS1 inh)
Cc1ccc2sc(NC(=O)CN3C(=O)c4ccccc4C3=O)nc2c1C	none
CCCC(O)(c1ccc(CC)cc1)C(CN1CCOCC1)c1ccccc1 (configuration not stated)	Pf growth 48h 0.93µM
Cc1ccccc1CSc1nn2c(=O)c(C)nnc2s1	Pf growth 96h inconclusive, Pf growth 48h 5.22µM (no result: NS1 inh)
Cc1ccc(S(=O)(=O)N2CCCCC2)cc1NC(=O)c1ccc(Cl)nc1	Pf growth 96h inconclusive, HCV inh inconclusive, Pf growth 48h inconclusive (no result: NS1 inh)
Cc1cccc(NC(=O)C[n+]2ccc(N(C)C)cc2)c1	Pf growth 48h inconclusive
CC(=O)c1sc(N/N=C2\CC3CCC2(C)C3(C)C)nc1C (configuration not stated)	none
CN(C)CC/C=C1/c2cc(F)ccc2CSc2ccc(F)cc21	Pf growth 96h inconclusive, HCV inh inconclusive, Pf growth 48h inconclusive
Cc1ccc(C(=O)NCC(=O)OCc2nc3ccsc3c(=O)[nH]2)cc1C	none (no result: Pf growth 96h, NS1 inh, HCV inh, Pf growth 48h, SARS PLP yeast)
CC(Sc1nc(N2CCOCC2)c2c(c1C#N)CC(C)(C)OC2)C(=O)Nc1ccccc1 (configuration not stated)	HCV inh inconclusive, Pf growth 48h 13µM (no result: Pf growth 96h)
CCN(CC)S(=O)(=O)c1ccc(NC(=O)c2ccc(N3CCCC3=O)cc2)cc1	HCV inh inconclusive (no result: Pf growth 96h, NS1 inh, Pf growth 48h)
COc1ccc(Br)cc1S(=O)(=O)N(CC(=O)N1CCN(C)CC1)c1ccccc1	Pf growth 96h inconclusive
Cc1cc(-n2cnc(-c3cn[nH]c3C)n2)no1	none
Cc1cc(C)c2c(N)c(C(=O)c3ccccc3)oc2n1	Pf growth 96h 2.3µM (no result: HCV inh, SARS PLP yeast)
CCc1nn(CC(=O)NCc2cccnc2)c(=O)c2cc3occc3n12	Pf growth 96h 10µM, HCV inh inconclusive
COc1ccccc1NS(=O)(=O)c1cc(NC(=O)c2[nH]c(C)c(C(C)=O)c2C)ccc1N1CCOCC1	Pf growth 96h inconclusive, HCV inh inconclusive, Pf growth 48h 7.4µM
O=C(COC(=O)/C=C/c1cccc(Cl)c1Cl)Nc1ccc2[nH]c(=O)[nH]c2c1	none (no result: NS1 inh)
CCOc1cc(/C=N/NC(=O)C(=O)Nc2cc(Cl)ccc2C)ccc1O	Pf growth 96h inconclusive (no result: NS1 inh)
O=C(CSc1ncnc2nc[nH]c12)c1ccc2ccccc2c1	Pf growth 96h 5.22µM
Nc1c(C(O)(C(F)(F)F)C(F)(F)F)cc(C(O)(C(F)(F)F)C(F)(F)F)c2ccccc12	Pf growth 96h inconclusive, HCV inh inconclusive, Pf growth 48h 9.3µM
O=C(Nc1ccc([N+](=O)[O-])cc1)N1CCc2ccccc2C1	HCV inh 10µM, Pf growth 48h inconclusive
